From PubChem BioAssay
BAZ2B inh = blocks human BAZ2B. 360,000 tested, 4.4% active. AlphaScreen BAZ2B-H3K14Ac peptide displacement. Potency, µM (doses to about 114 µM), inactives show at the top dose activity change, negative = inhibition, usual class: inhibitors; also: % is scaled to controls: 0 for no effect and ±100 for the full control effect; nearly all actives have a fitted effect of over 60% in size
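AlphaScreen displacement: compounds (up to 110uM) incubated 30 min at room temperature with a preformed 50 nM BAZ2B/50 nM biotinylated H3K14Ac peptide complex in PBS pH 7.4 with Tween-20. Donor and acceptor beads at 10 ug/mL final added, 20 min light-protected before reading.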
G9a inh = inhibitors of human histone lysine methyltransferase G9a | 350,000 tested, 8.8% active | AID 504332 | Potency, µM (series often up to 102 µM), inactives show top-dose activity, negative = inhibition, most hits filed as inhibitors | G9a H3K9 monomethylation, AlphaScreen, 2 h; also: % is scaled to controls: 0 for no effect and ±100 for the full control effect; nearly all actives have a fitted effect of over 75% in size
Target sequence (Q96KQ7 913-1193 limits assumed): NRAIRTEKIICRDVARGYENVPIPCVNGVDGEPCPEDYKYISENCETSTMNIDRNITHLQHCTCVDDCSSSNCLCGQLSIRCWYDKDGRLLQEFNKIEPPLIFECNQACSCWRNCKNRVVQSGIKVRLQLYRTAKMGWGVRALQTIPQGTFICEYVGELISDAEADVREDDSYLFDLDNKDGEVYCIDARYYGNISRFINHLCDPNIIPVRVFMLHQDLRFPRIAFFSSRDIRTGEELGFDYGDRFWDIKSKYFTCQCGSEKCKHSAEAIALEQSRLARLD
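Using a bead-based AlphaScreen, monomethylated H3K9 product from 2 h room-temperature reactions (G9a 20 nM, peptide 500 nM, SAM 20 uM) was detected with 0.5 ug/mL rabbit anti-H3K9me1 antibody.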
Sfp inh = blocks B. subtilis Sfp PPTase activity; Biochemical Sfp PPTase activity, qHTS; Potency, µM, for the others: largest response in the series, negative = inhibition, most hits filed as inhibitors; 310,000 tested, 3.5% active; AID 1490;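 also: the enzyme is Sfp with the accession as filed and its product quenches rhodamine fluorescence; 0% = enzyme reaction without inhibitor and -100% = no enzyme wells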
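With Hepes-Na pH 7.6 buffer containing 10 mM MgCl2, Sfp (15 nM) modified BHQ-2-YbbR (12.5 uM) using rhodamine-CoA (5 uM). Two reads 30 minutes apart at 525/598 nm yielded each well's rate.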
HP1b binding inh = blocks HP1-beta chromodomain binding to methylated histone tails | Potency, µM (series often up to 114 µM), for the others: at the top dose activity change, negative = inhibition, actives largely listed as inhibitors | AlphaScreen HP1-beta / biotin-H3K9me3 peptide binding | P83916 | 390,000 tested, 0.56% active; also: nearly all actives have a fitted effect of over 70% in size
Target sequence (P83916 whole entry, looked up): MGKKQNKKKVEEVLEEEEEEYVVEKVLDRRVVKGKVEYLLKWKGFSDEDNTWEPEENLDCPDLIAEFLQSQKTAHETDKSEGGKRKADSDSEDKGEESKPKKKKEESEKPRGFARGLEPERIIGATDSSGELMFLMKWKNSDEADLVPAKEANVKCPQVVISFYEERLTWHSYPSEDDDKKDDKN
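HP1-beta protein (50 nM final) preincubated 30 min at room temperature with biotinylated H3(1-18)K9me3 peptide (50 nM) in PBS pH 7.4, 0.01% Tween-20, then compound added for 30 min. AlphaScreen streptavidin donor/nickel chelate acceptor beads (10 ug/mL final), 30 min dark, luminescence read.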
JMJD2A Tudor = JMJD2A Tudor domain (human) inhibition. O75164. AlphaScreen JMJD2A-Tudor / H3K4me3 peptide binding. Potency, µM (series often up to 114 µM), without a hit: top-dose activity change, negative = inhibition, most hits filed as inhibitors. 390,000 tested, 4.4% active. AID 504339; also: % is scaled to controls: 0 for no effect and ±100 for the full control effect; nearly all actives have a fitted effect of over 50% in size
* hit, by the source's call; [ ] = dose if it differs, or a comment. Hits are enriched below; roughly 12% of the tested compounds scored in any of these assays. Calls follow the shape of the dose curve; as a rule, active = well fitted curve in the direction sought with a large enough effect; inconclusive = small, poorly fitted or top-dose-only effect, or another doubt; inactive = no such curve, though single readings can be large; an effect the other way counts as inactive or inconclusive. Potency is read from the fitted curve at half-maximal effect.

For CCOC(=O)c1ccccc1NC(=O)c1ccccc1SC the results were BAZ2B inh 29%, G9a inh inconclusive, Sfp inh -25%, HP1b binding inh 61% and JMJD2A Tudor 72%.
`CCN1/C(=C2/OC(=S)N(C)C2=O)Sc2ccccc21` gave BAZ2B inh -7%, G9a inh inconclusive, Sfp inh -22%, HP1b binding inh 56% and JMJD2A Tudor -5%.
Screening COc1ccc(C(CNC(=O)C(=O)Nc2ccc3c(c2)OCO3)N2CCN(C)CC2)cc1 (stereo unspecified) returned BAZ2B inh 10%, G9a inh -26%[59 µM], HP1b binding inh 19% and JMJD2A Tudor -6%.
For N#Cc1c(-c2ccco2)cc(-c2ccc(F)cc2)nc1N the results were BAZ2B inh -11%, G9a inh inconclusive, Sfp inh 28µM*, HP1b binding inh 54% and JMJD2A Tudor -24%.
For COc1ccc(N2CCN(C(=O)C3(S(=O)(=O)c4ccc(C)cc4)CC3)CC2)cc1 the results were BAZ2B inh -23%, G9a inh 71µM*, Sfp inh 16%, HP1b binding inh -9% and JMJD2A Tudor -17%.
For C#CCOCCOCCOCCNc1nc(N2CCN(C(=O)C([C@@H](C)CC)n3cc(C(N)COC(=O)C(F)(F)F)nn3)CC2)nc(N2CCN(C(=O)C([C@@H](C)CC)n3cc(C(N)CC(C)C)nn3)CC2)n1 (stereo partly specified) the results were HP1b binding inh 29% and JMJD2A Tudor 79µM*.
Screening Cc1ccc2oc(=O)c(/C=C(\O)CC(C)C)nc2c1 returned BAZ2B inh -35%, G9a inh 50µM*, Sfp inh 2%, HP1b binding inh 18% and JMJD2A Tudor -17%.
COc1ccc2c(c1)O[C@H](c1cccc(C(F)(F)F)c1)[C@@H](O)C2=O was read as Sfp inh 19%.
For CC12C=C(/C=C/c3ccc(Br)cc3)C(C)(C1)C(c1ccc(Br)cc1)CC2=O (stereo unspecified) the results were Sfp inh -3%.
`COc1ccc(CNc2ccc3cc(S(=O)(=O)N4CCCCC4)ccc3n2)cc1` gave BAZ2B inh -20%, G9a inh 11µM*, HP1b binding inh 30% and JMJD2A Tudor 3%.
Screening O=C(c1ccncc1)N1CCC2(CC1)CCN(c1ccncc1)CC2 returned G9a inh -1%[12.7 µM] and Sfp inh 25%.
`O=c1c(CCc2ccccc2)nc2cnc(Nc3ccccc3)nc2n1C[C@H]1CCCO1` gave G9a inh 10%[0.501 µM] and Sfp inh 20%.
`Cc1ccc2[nH]c3c(c2c1)CCCC3NCCO` (stereo unspecified) gave BAZ2B inh inconclusive, G9a inh 50µM*, Sfp inh -9%, HP1b binding inh -16% and JMJD2A Tudor inconclusive.
For COC(=O)c1c(NC(=O)c2cccc(N3C(=O)CCC3=O)c2)sc2c1CCN(C(C)=O)C2 the results were BAZ2B inh -27%, G9a inh 79µM*, Sfp inh 4%, HP1b binding inh 1% and JMJD2A Tudor -34%.
For O=C(NC(=S)Nc1ccc2nc[nH]c2c1)c1ccccc1 the results were BAZ2B inh -22%, G9a inh 50µM*, Sfp inh -2%, HP1b binding inh 10% and JMJD2A Tudor -19%.
COc1ccc2nc3c(c([Si](C)(C)C(C)(C)C)c2c1)Cn1c-3cccc1=O was read as Sfp inh -23%.
For CC(=O)c1ccc(-c2ccc(C(=O)Nc3nc(-c4ccccn4)cs3)o2)cc1 the results were HP1b binding inh -3% and JMJD2A Tudor -34%.
`COc1ccc(COC(=O)N/N=C2/C[C@@H](O)[C@@H](O)[C@@H]3[C@@H]4C(=O)N(Cc5ccc6c(c5)OCO6)C(=O)[C@H]4CC[C@H]23)cc1` gave Sfp inh 11%.
